Structures can show the parent of a compound that is named as a salt.
Test system: Vero E6 infected with SARS-CoV-2
Test: inhibition of SARS-CoV-2 cytopathic effect; higher = more antiviral protection, active = above 15
Conditions: 48 h

Measured: inhibition of SARS-CoV-2 cytopathic effect

O=C(O)c1ccccc1NCCc1ccccc1 [tromaril]
inactive: 1 nM -2.04% | 8.33 nM 0.78% | 100 nM 1.18% | 833.33 nM 1.39% | 10000 nM 1.35%

Cc1c(C(N)=O)cc([N+](=O)[O-])cc1[N+](=O)[O-] [dinitolmide]
inactive: 1 nM -1.43% | 8.33 nM 2.03% | 100 nM 1.29% | 833.33 nM -2.22% | 10000 nM -3.59%

COc1ccc(C2=N[C@@H](c3ccc(Cl)cc3)[C@@H](c3ccc(Cl)cc3)N2C(=O)N2CCNC(=O)C2)c(OC(C)C)c1 [nutlin-3]
inactive: 1 nM 1.71% | 8.33 nM 1.61% | 100 nM 5.23% | 833.33 nM 5.08% | 10000 nM 3.38%

CC[C@@H](c1cccc(O)c1)[C@@H](C)CN(C)C [Tapentadol (hydrochloride)]
inactive: 1 nM 2% | 8.33 nM 1.05% | 100 nM 1.07% | 833.33 nM 3.03% | 10000 nM -0.29%

O=C1NCC2(CCN(CCc3ccccc3)CC2)O1 [fenspiride]
inactive: 1 nM -2.77% | 8.33 nM -1.55% | 100 nM 2.18% | 833.33 nM 0.71% | 10000 nM 0.43%

CCCCCCCCCCCCCCCC=O [1-hexadecanal]
inactive: 1 nM 0.5% | 8.33 nM 2.85% | 100 nM -0.54% | 833.33 nM -0.08% | 10000 nM 1.56%

C[C@]12CCC(=O)C=C1[C@@H]1C[C@@H]1[C@H]1[C@@H]3[C@@H]4C[C@@H]4[C@@]4(CCC(=O)O4)[C@@]3(C)CC[C@@H]12 [drospirenone]
inactive: 1 nM -10.6% | 8.33 nM -1.07% | 100 nM -3.16% | 833.33 nM 0.94% | 10000 nM 5.09%

NCC(=O)CCC(=O)O [5-aminolevulinic-acid]
inactive: 1 nM 1.18% | 8.33 nM 1.35% | 100 nM -3.53% | 833.33 nM -0.73% | 10000 nM 0.28%

O=C1C(O)=C(O)C(=O)C(O)=C1O [tetroquinone]
inactive: 1 nM -0.23% | 8.33 nM 0.57% | 100 nM 1.71% | 833.33 nM -0.73% | 10000 nM -0.73%

CSCC1CN(/N=C/c2ccc([N+](=O)[O-])o2)C(=O)O1 (stereo not given) [inimur]
inactive: 1 nM -1.14% | 8.33 nM -0.35% | 100 nM 2.9% | 833.33 nM 1.93% | 10000 nM 0.52%

CC(=O)Oc1ccccc1C(=O)Nc1ncc([N+](=O)[O-])s1 [nitazoxanide]
inactive: 1 nM 4.76% | 8.33 nM -3.73% | 100 nM -1.27% | 833.33 nM -0.63% | 10000 nM 8.82%

C[N+]1(C)CCC(OC(=O)C(O)(c2ccccc2)C2CCCC2)C1 (stereo not given) [glycopyrrolate]
inactive: 1 nM -3.43% | 8.33 nM -1.27% | 100 nM -0.55% | 833.33 nM -0.2% | 10000 nM -1.06%

CN(C)CCCCC(=O)Nc1ccc(NC(=S)NC(=O)c2ccc(C(C)(C)C)cc2)cc1 [tenovin-6]
active: 10000 nM 18%
inactive: 1 nM -2.53% | 8.33 nM 0.01% | 100 nM -0.72% | 833.33 nM 4.3%

COc1ccc(S(=O)(=O)Nc2cccnc2Nc2ccc(O)cc2)cc1
inactive: 1 nM 1.18% | 8.33 nM 4.25% | 100 nM 1.28% | 833.33 nM 0.22% | 10000 nM 1.62%

Cc1cc(Cl)ccc1OCCCC(=O)NO [droxinostat]
inactive: 1 nM 4.45% | 8.33 nM 1.04% | 100 nM 1.23% | 833.33 nM 1.7% | 10000 nM -3.27%

CCC(=O)O[C@H](CC(=O)O)C[N+](C)(C)C [levocarnitine-propionate]
inactive: 1 nM -0.81% | 8.33 nM 4.36% | 100 nM 0.32% | 833.33 nM 3.36% | 10000 nM 0.31%

Oc1ccnc2cc(Cl)ccc12 [chloroxoquinoline]
inactive: 1 nM -2.22% | 8.33 nM 0.71% | 100 nM 0.09% | 833.33 nM -0.05% | 10000 nM 1.04%

Clc1cccc(-n2nnnc2NCc2ccccc2Oc2ccccn2)c1Cl
inactive: 1 nM 1.27% | 8.33 nM -1.76% | 100 nM -3.85% | 833.33 nM 0.18% | 10000 nM 1.67%

Cn1cc(-c2ccc3c(c2)CCN3C(=O)Cc2cccc(C(F)(F)F)c2)c2c(N)ncnc21
active: 833.33 nM 32.5% | 10000 nM 27.7%
inactive: 1 nM 0.06% | 8.33 nM 0.68% | 100 nM 1.48%

Source: the supplement of paper PMC13380429
